Bioassay records as filed in PubChem BioAssay.
This is a sample that favours compounds with a hit; in the whole collection about 1.6% have one here.
OPRM1-OPRD1 inv = inverse agonist of human OPRM1-OPRD1 heterodimerization. P35372+P41143. inhibition, % at 9.3 µM. 340,000 compounds, 0.21% hits. cell-based MOR-DOR heterodimer luminescence, inverse agonism. AID 504357; in the data active = inhibition above about 22%, passing the limit was not always enough;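 note: 0% = cells with DMSO and 100% = wells without cells with DMSO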
HTR5A inv ctr = counter-screen for OPRM1-OPRD1 inverse agonists: human HTR5A inverse agonism; inhibition, % at 9.3 µM; HTR5A cell line, luminescence; 340,000 compounds, 0.083% hits; in the data active = inhibition mostly above about 23%, no sharp cut-off; inactive = mostly below about 18%;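 note: 0% = cells with DMSO and 100% = no-cell wells with DMSO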
HTR5A ag = counter-screen for OPRM1-OPRD1 agonists: human HTR5A agonism | P47898 | HTR5A agonist assay, luminescence, cell-based | activation, % at 9.3 µM | 340,000 compounds, 0.61% hits | AID 504692; in the data active = activation mostly above about 9.5%, no sharp cut-off; inactive = mostly below about 7.6%;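 note: 0% = cells with vehicle only and 100% = reference agonist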
MOR-DOR ag = agonists of human mu-delta opioid receptor heterodimerization | cells, OPRM1-OPRD1 heterodimerization, luminescence | activation, % at 9.3 µM | 340,000 compounds, 0.3% hits | AID 504326; in the data active = activation above about 18%;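 note: 0% = vehicle-treated cells and 100% = reference agonist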
m5-HT2A agonist = mouse HTR2A agonism via beta-arrestin recruitment. P35363. CHO-K1 mHTR2A beta-arrestin complementation, luminescence; percent of 30 µM serotonin response. activation, % at 7.6 µM. 360,000 compounds, 0.66% hits;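 active = activation above a run cutoff, the mean activation of all tested compounds plus 3 SD, cut at about 14% in these data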;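 note: 0% = plate median of compound wells and 100% = 30 µM serotonin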
Target sequence (P35363 whole entry, looked up): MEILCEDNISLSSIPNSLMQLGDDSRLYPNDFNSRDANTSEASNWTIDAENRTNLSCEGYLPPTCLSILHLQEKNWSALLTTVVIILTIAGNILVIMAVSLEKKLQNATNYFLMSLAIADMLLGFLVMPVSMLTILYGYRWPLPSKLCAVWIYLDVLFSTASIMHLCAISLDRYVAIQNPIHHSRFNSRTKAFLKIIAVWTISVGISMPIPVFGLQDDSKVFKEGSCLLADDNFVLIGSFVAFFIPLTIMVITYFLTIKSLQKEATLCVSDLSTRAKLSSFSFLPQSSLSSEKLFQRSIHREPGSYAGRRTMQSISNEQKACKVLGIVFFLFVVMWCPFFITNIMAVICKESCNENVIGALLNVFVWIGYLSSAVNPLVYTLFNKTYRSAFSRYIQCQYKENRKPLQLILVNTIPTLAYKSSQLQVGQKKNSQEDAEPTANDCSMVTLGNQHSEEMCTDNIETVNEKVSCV
OPRM1 ag = OPRM1 agonism in mouse HTR2A counterscreen; shares compounds with m5-HT2A agonist; U2OS OPRM1 beta-arrestin PathHunter, luminescence; DMSO 0%, DAMGO 9.3 µM 100%; activation, % at 9.3 µM; 2,300 compounds, 5.3% hits; AID 624380;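 active = mean activation above the mean of DMSO-only wells plus 3 SD, cut at about 0.5% in these data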
HTR2A ag conf = mouse HTR2A agonism confirmed | shares compounds with m5-HT2A agonist | CHO-K1 PathHunter beta-arrestin recruitment, luminescence; DMSO 0%, 30 µM serotonin 100% | activation, % at 7.6 µM | 2,300 compounds, 19% hits | AID 624381;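 active = mean activation across triplicates above the hit threshold derived in the original primary screen, cut at about 15% in these data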
Starred values were filed as active, the others as inactive; / = not tested or not shown.

SMILES	OPRM1-OPRD1 inv	HTR5A inv ctr	HTR5A ag	MOR-DOR ag	m5-HT2A agonist	OPRM1 ag	HTR2A ag conf
N#Cc1ccc(C(=O)OCC(=O)Nc2ccc(S(N)(=O)=O)cc2)cc1	-1	-14	5	0	-2	/	/
COC(=O)C[C@H]1CC[C@H](NC(=O)Nc2ccccc2OC)[C@@H](CO)O1	/	/	/	/	4	/	/
Cc1cc(N2CCN(c3ccc(C(F)(F)F)cc3[N+](=O)[O-])CC2)c2ccccc2n1	10	-11	1	-2	-6	/	/
Cc1ccc(S(=O)Cc2ccc(C(=O)N3CCN(C(=O)c4ccco4)CC3)o2)cc1 (stereo not drawn)	10	22	-4	-2	-3	/	/
COc1ccc(-c2csc(NC(=O)Nc3ccccc3)n2)cc1	-45	-28	8	10	19*	0	7
O=C(NCCc1nc(-c2ccccc2Cl)no1)c1ccccc1	9	-8	3	-2	-10	/	/
COc1ccc(-n2c3c(cc(C(=O)N4CCN(CCO)CC4)c2=O)C(=O)CC(C)(C)C3)cc1	-5	17	-7	1	8	/	/
CCC(Oc1ccc(Cl)cc1)C(=O)N1CC(=O)Nc2ccccc21 (stereo not drawn)	17	16	4	-3	7	/	/
CCN1C(=O)[C@H]2[C@@H](c3ccc(OC)cc3)N3C(=O)CN(CC4CC4)C(=O)[C@@]3(C)[C@H]2C1=O	17	-43	0	-3	21*	0	-2
CCOC(=O)c1ccc(NC(=O)CNC(=O)c2ccccc2)cc1	1	-1	-2	0	5	/	/
COc1cccc(CN2CCC(n3nccc3NC(=O)CCCc3ccccc3)CC2)c1O	10	17	3	-2	-8	/	/
Clc1cccc(CN2CCc3c([nH]c4ccccc34)C2)c1	-7	-16	4	2	8	/	/
CN1CCN(NC(=O)/C=C/c2ccc(Br)cc2)CC1	19	1	0	-4	-4	/	/
CC[C@@H]1C=C(C(=O)O)[C@H](c2ccc(Cl)cc2)N1S(=O)(=O)c1ccc(C)cc1	9	1	0	-2	17*	-1	-1
Cc1ccc([C@@H]2CC=C(C(=O)O)[C@H](c3ccc(C(C)(C)C)cc3)N2S(=O)(=O)c2ccc(C)cc2)cc1	-12	-10	3	3	24*	0	7
COc1cc(OC)cc(C(=O)N2CCC3(CC2)NCCc2[nH]cnc23)c1	4	-22	2	-1	0	/	/
CCOC(=O)C(C(=O)N(C)C)c1ncc(C(F)(F)F)cc1Cl (stereo not drawn)	5	-8	3	-1	19*	-1	2
O=C(c1ccc(NC2=NC3CS(=O)(=O)CC3S2)cc1)N1CCN(c2ccccc2F)CC1 (stereo not drawn)	8	-27	3	-1	24*	-1	-4
COc1ccccc1NC(=O)CSc1nnc(Cc2cccs2)n1C	2	-2	-1	0	6	/	/
CCOc1ccc(S(=O)(=O)NCCC(=O)NCc2ccc(OC)c(OC)c2)cc1	14	6	-1	-4	14*	1.5*	8
CC1CCCCN1CCCNC(=O)c1ccc2nc(N3CCCCC3)sc2c1 (stereo not drawn)	9	-8	3	-1	17*	-1	-6
O=C(Nc1ccc(-c2n[nH]c(=S)o2)cc1)c1ccccc1Cl	20	1	0	-4	17*	-1	5
COc1ccc(CNC(=O)CCCn2nc(C)n3ccnc3c2=O)cc1	12	-36	12	-2	25*	-1	-3
Nc1nc(CN2CCN(c3ccccc3F)CC2)nc(Nc2ccc3c(c2)OCCO3)n1	-32	-10	-1	6	22*	-1	36*
CSCCC(=O)N1CCC(CCC(=O)NC2CC2)CC1	0	10	0	0	0	/	/
SMILES	OPRM1-OPRD1 inv	HTR5A inv ctr	HTR5A ag	MOR-DOR ag	m5-HT2A agonist	OPRM1 ag	HTR2A ag conf
Cc1cc(NN)nc(NS(=O)(=O)c2ccccc2Cl)n1	-14	-5	2	3	-3	/	/
Cc1c(C(=O)NCc2ccc3c(c2)cc(C)n3C)cccc1[N+](=O)[O-]	-14	-22	-2	2	-11	/	/
CC(C)NC(=O)C1(C)CCN1C(=O)c1cccc(Cl)c1 (stereo not drawn)	/	/	/	/	-5	/	/
OC(c1cc(C(F)(F)F)nc2c(C(F)(F)F)cccc12)C1CCCCN1 (stereo not drawn)	-59	-25	7	11	31*	1.3*	14
CCOC(=O)C1=CC[C@@H](c2ccccc2C(F)(F)F)N(S(=O)(=O)c2ccc(C)cc2)[C@H]1c1ccc(C#N)cc1	/	/	/	/	17*	0	-3
COc1ccc2oc(C(=O)N3CCN(c4ncccn4)CC3)c(C)c2c1	-1	6	-1	0	3	/	/
CC(=O)NC(Cc1ccccc1)C(=O)NC1CCN(C(=O)c2cnccn2)CC1 (stereo not drawn)	13	-8	4	-2	19*	0	-2
CCOC(=O)C1CCCN(S(=O)(=O)c2ccc(OC)cc2)C1 (stereo not drawn)	2	19	2	0	24*	-1	-3
CCOc1ccc(NC(=O)c2[nH]c(C)c(C(C)=O)c2C)cc1	9	3	-1	-2	-1	/	/
Cc1noc(C)c1S(=O)(=O)N1CCC(C(=O)N2CCC(N3CCCCC3)CC2)CC1	-2	-40	13	0	34*	0	-4
COc1ccc(C(C)(C)C)cc1NC(=O)CCCN1C(=O)CN(C)C1=O	11	-16	0	-2	4	/	/
COc1ccc(C(CNC(=O)c2ccc(NS(=O)(=O)c3ccc(F)c(C)c3)cc2)N2CCCC2)cc1 (stereo not drawn)	11	-1	0	-3	-8	/	/
COc1ccc(S(=O)(=O)NCCc2csc(C)n2)cc1C	12	-7	3	-2	3	/	/
CC(NC(=O)Nc1ccccc1C(F)(F)F)C1CCCO1 (stereo not drawn)	8	-7	1	-1	26*	0	3
CC(=O)N1CCN(C(=S)NC(=O)c2ccc(S(=O)(=O)N3CCOCC3)cc2)CC1	9	-4	1	-2	16*	-1	-3
CCOc1ccc(NC(=S)N2CCN(S(=O)(=O)c3ccc(C)cc3)CC2)cc1	3	20	-8	-1	7	/	/
CCN(CC)c1ccc(NC(=O)C2=CCN(S(=O)(=O)c3ccc(F)cc3)CC2)c(C)c1	0	-9	3	0	17*	-1	-6
CCNc1nc(NCC)nc(N(C#N)C(C)C)n1	13	-14	5	-2	20*	-1	-3
COc1cccc(CN2CCCN(S(=O)(=O)c3ccc(Br)cc3)CC2)c1	8	-3	-1	-1	29*	0	5
